Assay results taken from PubChem BioAssay (Tox21).
Records with an inconclusive call do not appear. Where a call stands in place of a potency, no number is given. A number with no mark means an inactive call. The source made the active and inactive calls. The call rests on the fitted dose curve.

Assay: qHTS assay for small molecule agonists of the p53 signaling pathway - cell viability (AID 651633);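 further: p53RE-bla HCT reporter cells with a stable beta-lactamase p53 reporter; nearly all actives have a fitted effect of over 30% in size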
Details: p53RE-bla HCT-116 viability, ATP luminescence, 16 h; series mostly up to 83.3 µM
How it was run: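 p53RE-bla cells, seeded at 4,000 per well and rested 5 h at 37 C/5% CO2, received compounds in DMSO for 16 h at 37 C. CellTiter-Glo was then added, and luminescence was read after 30 min at room temperature to gauge cytotoxicity.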

Row | Structure (SMILES) | Potency
1 | CCC(=O)O[C@]1(C(=O)SCF)[C@H](C)C[C@H]2[C@@H]3C[C@H](F)C4=CC(=O)C=C[C@]4(C)[C@@]3(F)[C@@H](O)C[C@@]21C | inactive
2 | CCCCNCCCC | inactive
3 | CC(=O)Nc1ccc(C)c(Cl)c1 | inactive
4 | NCCCN1CCN(CCCN)CC1 | inactive
5 | O=c1[nH]cnc2c1ncn2[C@@H]1O[C@H](CO)[C@@H](O)[C@H]1O | inactive
6 | FC(F)(F)C(F)(F)C(F)(F)C(F)(F)C(F)(F)C(F)(F)C(F)(F)C(F)(F)Br | inactive
7 | C=CCCCCCCCCO | inactive
8 | O=C(C(Cl)Cl)N1CCOC12CCCCC2 | inactive
9 | CC1(C)S[C@@H]2[C@H](NC(=O)C(C(=O)O)c3ccccc3)C(=O)N2[C@H]1C(=O)O (stereo partly specified) | inactive
10 | CCCCCCCCCC#N | inactive
11 | CCc1nnc(NS(=O)(=O)c2ccc(N)cc2)s1 | inactive

Assay: qHTS assay for small molecules that induce genotoxicity in human embryonic kidney cells expressing luciferase-tagged ATAD5 - cell viability (AID 651634); further: nearly all actives have a fitted effect of over 25% in size; further: potency means the concentration at half of the fitted maximal effect
Details: HEK293T ATAD5-luc cells viability, CellTiter-Fluor, 15.5 h; series mostly up to 83.3 µM
How it was run: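 HEK293T cells expressing luciferase-tagged ATAD5 were exposed to compound or DMSO for 15.5 hr at 37C, 5% CO2. Viability was then read as live-cell protease activity by CellTiter-Fluor fluorescence after 30 min at 37C.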

Row | Structure (SMILES) | Potency | activity, negative = cytotoxicity
12 | Cc1cc(NS(=O)(=O)c2ccc(N)cc2)nc(C)n1 | inactive | 
13 | CN(C)C(=O)NC1(c2ccccc2)CCN(CCC[C@]2(c3ccc(Cl)c(Cl)c3)CCCN(C(=O)c3ccccc3)C2)CC1 | inactive | 
14 | O=C(O)C(=O)Cc1c[nH]c2ccccc12 | inactive | 
15 | CCCCNc1cc(C(=O)O)cc(S(N)(=O)=O)c1Oc1ccccc1 | inactive | 
16 | NC(Cc1ccc(F)cc1)C(=O)O (stereo unspecified) |  | 10.7% [at 8.08 µM]
17 | CCCCOc1cc(C(=O)NCCN(CC)CC)c2ccccc2n1 | inactive | 
18 | C[C@]12C(=O)OC(=O)[C@H]1[C@H]1C=C[C@@H]2C1 | inactive | 
19 | CCCCc1ccc2nc(NC(=O)OC)[nH]c2c1 | 90.2 nM (active) | 
20 | CCC1(C)NC(=O)NC1=O (stereo unspecified) | inactive | 
21 | OCC(CBr)(CBr)CBr | inactive | 
22 | NNS(=O)(=O)c1ccc(Oc2ccc(S(=O)(=O)NN)cc2)cc1 | inactive | 
23 | C=CCCC=C | inactive | 
24 | COc1cc(N)c(Cl)cc1C(=O)NC1CCN(Cc2ccccc2)CC1 | inactive | 
25 | CCOC(=O)C1CC(=O)C(=C(O)C2CC2)C(=O)C1 (stereo unspecified) | inactive | 
26 | OCCN(CCO)c1ccccc1 | inactive | 
27 | CC(CNC1CCCCC1)OC(=O)c1ccccc1 (stereo unspecified) | inactive | 
28 | C[C@@H](N)C(=O)O | inactive | 
29 | ICCc1ccccc1 | inactive | 

Row | Structure (SMILES) | Potency | activity, negative = cytotoxicity
30 | Cc1cccc(C)c1NC(=O)CN1CCCCCC1 | inactive | 
31 | O=S(=O)(O)C(F)(F)F | inactive | 
32 | CCOC(=O)NCCC[Si](OCC)(OCC)OCC | inactive | 
33 | CCN(CC)CCNC(=O)COc1ccc(Cl)cc1 | inactive | 
34 | CCCN(CCC)C(=O)C(CCC(=O)O)NC(=O)c1ccccc1 (stereo unspecified) | inactive | 
35 | Cc1ccc([N+](=O)[O-])cc1Cl | inactive | 
36 | CCC(=O)O[C@]1(C(=O)SCF)[C@H](C)C[C@H]2[C@@H]3C[C@H](F)C4=CC(=O)C=C[C@]4(C)[C@@]3(F)[C@@H](O)C[C@@]21C | inactive | 
37 | CCCCNCCCC | inactive | 
38 | CC(=O)Nc1ccc(C)c(Cl)c1 | inactive | 
39 | NCCCN1CCN(CCCN)CC1 | inactive | 
40 | O=c1[nH]cnc2c1ncn2[C@@H]1O[C@H](CO)[C@@H](O)[C@H]1O | inactive | 
41 | FC(F)(F)C(F)(F)C(F)(F)C(F)(F)C(F)(F)C(F)(F)C(F)(F)C(F)(F)Br | inactive | 
42 | C=CCCCCCCCCO | inactive | 
43 | O=C(C(Cl)Cl)N1CCOC12CCCCC2 | inactive | 
44 | CC1(C)S[C@@H]2[C@H](NC(=O)C(C(=O)O)c3ccccc3)C(=O)N2[C@H]1C(=O)O (stereo partly specified) | inactive | 
45 | CCCCCCCCCC#N | inactive | 
46 | CCc1nnc(NS(=O)(=O)c2ccc(N)cc2)s1 | inactive | 

Assay: qHTS assay for small molecule disruptors of the mitochondrial membrane potential - cell viability (AID 720634);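 further: human HepG2 liver cancer cells; nearly all actives have a fitted effect of over 20% in size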
Details: HepG2 viability, ATP luminescence (CellTiter-Glo), 1 h; series mostly up to 83.2 µM
How it was run: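 HepG2 cells seeded overnight at 37 C, then exposed to compound or DMSO for 1 hr at 37 C, 5% CO2. m-MPI dye added, then CellTiter-Glo for 30 min at room temperature; viability read as ATP luminescence.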

Row | Structure (SMILES) | Potency | activity change, negative = cytotoxicity
47 | Cc1cc(NS(=O)(=O)c2ccc(N)cc2)nc(C)n1 | inactive | 
48 | CN(C)C(=O)NC1(c2ccccc2)CCN(CCC[C@]2(c3ccc(Cl)c(Cl)c3)CCCN(C(=O)c3ccccc3)C2)CC1 | inactive | 
49 | O=C(O)C(=O)Cc1c[nH]c2ccccc12 | inactive | 
50 | CCCCNc1cc(C(=O)O)cc(S(N)(=O)=O)c1Oc1ccccc1 | inactive | 
51 | NC(Cc1ccc(F)cc1)C(=O)O (stereo unspecified) |  | -3.31% [at 8.08 µM]
52 | CCCCOc1cc(C(=O)NCCN(CC)CC)c2ccccc2n1 | inactive | 
53 | C[C@]12C(=O)OC(=O)[C@H]1[C@H]1C=C[C@@H]2C1 | inactive | 
54 | CCCCc1ccc2nc(NC(=O)OC)[nH]c2c1 | inactive | 
55 | CCC1(C)NC(=O)NC1=O (stereo unspecified) | inactive | 
56 | OCC(CBr)(CBr)CBr | inactive | 
57 | NNS(=O)(=O)c1ccc(Oc2ccc(S(=O)(=O)NN)cc2)cc1 | inactive | 
58 | C=CCCC=C | inactive | 
59 | COc1cc(N)c(Cl)cc1C(=O)NC1CCN(Cc2ccccc2)CC1 | inactive | 
60 | CCOC(=O)C1CC(=O)C(=C(O)C2CC2)C(=O)C1 (stereo unspecified) | inactive | 
61 | OCCN(CCO)c1ccccc1 | inactive | 
62 | CC(CNC1CCCCC1)OC(=O)c1ccccc1 (stereo unspecified) | inactive | 
63 | C[C@@H](N)C(=O)O | inactive | 
64 | ICCc1ccccc1 | inactive | 

Row | Structure (SMILES) | Potency | activity change, negative = cytotoxicity
65 | Cc1cccc(C)c1NC(=O)CN1CCCCCC1 | inactive | 
66 | O=S(=O)(O)C(F)(F)F | inactive | 
67 | CCOC(=O)NCCC[Si](OCC)(OCC)OCC | inactive | 
68 | CCN(CC)CCNC(=O)COc1ccc(Cl)cc1 | inactive | 
69 | CCCN(CCC)C(=O)C(CCC(=O)O)NC(=O)c1ccccc1 (stereo unspecified) | inactive | 
70 | Cc1ccc([N+](=O)[O-])cc1Cl | inactive | 
71 | CCC(=O)O[C@]1(C(=O)SCF)[C@H](C)C[C@H]2[C@@H]3C[C@H](F)C4=CC(=O)C=C[C@]4(C)[C@@]3(F)[C@@H](O)C[C@@]21C | inactive | 
72 | CCCCNCCCC | inactive | 
73 | CC(=O)Nc1ccc(C)c(Cl)c1 | inactive | 
74 | NCCCN1CCN(CCCN)CC1 | inactive | 
75 | O=c1[nH]cnc2c1ncn2[C@@H]1O[C@H](CO)[C@@H](O)[C@H]1O | inactive | 
76 | FC(F)(F)C(F)(F)C(F)(F)C(F)(F)C(F)(F)C(F)(F)C(F)(F)C(F)(F)Br | inactive | 
77 | C=CCCCCCCCCO | inactive | 
78 | O=C(C(Cl)Cl)N1CCOC12CCCCC2 | inactive | 
79 | CC1(C)S[C@@H]2[C@H](NC(=O)C(C(=O)O)c3ccccc3)C(=O)N2[C@H]1C(=O)O (stereo partly specified) | inactive | 
80 | CCCCCCCCCC#N | inactive | 
81 | CCc1nnc(NS(=O)(=O)c2ccc(N)cc2)s1 | inactive | 
